For 4 molecules, Potency and outcome results are on record in PubChem BioAssay (Tox21).

Structures are written as SMILES. Records with an inconclusive call do not appear. A structure can be active in one record and inactive in another. The source made the active and inactive calls. Unless noted, calls follow the shape of the dose curve; as a rule, active = well fitted curve in the direction sought with a large enough effect in the repeat runs; inconclusive = weak or mixed curves; inactive = no such curve, though single readings can be large; an effect the other way counts as inactive or inconclusive.

The nature of assay [1]: qHTS assay to identify small molecule antagonists of the estrogen receptor alpha (ER-alpha) signaling pathway using the BG1 cell line in the presence of 0.1 nM 17-beta-estradiol - cell viability counter screen (AID 1259241). Also: nearly all actives have a fitted effect of over 40% in size. The essentials: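 Following 5 days in phenol red-free medium with charcoal-stripped serum, VM7Luc4E2 cells received test compounds alongside 0.1 nM 17beta-estradiol (final) at 37C for 22 hr. Live cells were then quantified via protease-substrate fluorescence.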
Background: qHTS replaces the single test concentration by a dilution series.

A short description of assay [2]: qHTS assay to identify small molecule antagonists of the androgen receptor (AR) signaling pathway using the MDA cell line in the presence of 0.5 nM R1881 - cell viability counter screen (AID 1259242). Also: nearly all actives have a fitted effect of over 45% in size. In a few lines: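 Fluorescence from CellTiter-Fluor, which reports protease activity of live cells, was read 30 min after reagent addition to MDA-kb2 cells that had been incubated 16 hr with compound and 0.5 nM R1881.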

The target of assay [3] is Estrogen receptor (Homo sapiens) (UniProt P03372). In words: qHTS assay to identify small molecule antagonists of the estrogen receptor alpha (ER-alpha) signaling pathway using the BG1 cell line in the presence of 0.1 nM 17-beta-estradiol (AID 1259244). Also: nearly all actives have a fitted effect of over 50% in size. In a few lines: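 Quantitative high-throughput screen in VM7Luc4E2 cells: compound plus 0.1 nM E2 (final), 22 h, 37C, 5% CO2; ONE-Glo added, 30 min room temperature, luminescence measured.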
Estrogen receptor (Homo sapiens), sequence (P03372 whole entry, looked up): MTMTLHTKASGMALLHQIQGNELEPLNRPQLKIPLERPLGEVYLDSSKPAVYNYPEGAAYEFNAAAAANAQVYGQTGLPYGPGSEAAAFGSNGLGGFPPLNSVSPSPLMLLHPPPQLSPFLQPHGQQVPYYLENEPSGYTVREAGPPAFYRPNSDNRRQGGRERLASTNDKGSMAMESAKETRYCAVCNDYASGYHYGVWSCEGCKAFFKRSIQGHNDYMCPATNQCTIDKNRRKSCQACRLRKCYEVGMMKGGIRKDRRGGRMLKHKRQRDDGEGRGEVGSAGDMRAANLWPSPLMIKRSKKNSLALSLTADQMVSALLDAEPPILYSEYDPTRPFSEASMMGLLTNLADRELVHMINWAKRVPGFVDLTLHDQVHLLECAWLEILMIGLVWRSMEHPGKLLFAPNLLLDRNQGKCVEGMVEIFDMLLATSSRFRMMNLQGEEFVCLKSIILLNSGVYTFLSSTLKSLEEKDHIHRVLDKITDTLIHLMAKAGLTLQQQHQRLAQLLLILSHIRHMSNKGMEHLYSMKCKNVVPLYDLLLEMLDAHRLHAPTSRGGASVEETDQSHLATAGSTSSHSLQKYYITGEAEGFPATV

Assay [4] can be described thus: qHTS assay to identify small molecule phospholipidosis (PLD) inducers (AID 1259344; active = well fitted curve in the direction sought with a large enough effect; an effect the other way counts as inactive or inconclusive). In a few lines: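 HepG2 cells on collagen I, attached 4 h at 37 C, were co-treated with compound and LipidTOX Red dye for 24 h at 37 C, then fixed with paraformaldehyde plus Hoechst 33342 and imaged by high-content microscopy for phospholipid accumulation.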
The nature of assay [5]: qHTS assay to identify small molecule HDAC inhibitors (AID 1259364). Also: top concentration of the series differs between compounds; nearly all actives have a fitted effect of over 45% in size. In a few lines: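 Endogenous HDAC class I/II activity was measured in wild-type HCT-116 cells by HDAC-Glo luminescence after 2 h compound treatment.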
The nature of assay [6]: qHTS assay to identify small molecule HDAC inhibitors - cell viability counter screen (AID 1259365). Also: series mostly up to about 92 µM; nearly all actives have a fitted effect of over 50% in size. In a few lines: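 HCT-116 wild-type, overnight attachment; 2hr drug exposure, 37C; CellTiter-Glo luminescent ATP readout after 30min RT.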
Assay [7] can be described thus: qHTS assay to identify small molecule agonists of the sonic hedgehog signaling (Shh) pathway - cell viability counter screen (AID 1259366). Also: nearly all actives have a fitted effect of over 50% in size. The essentials:
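Compounds in DMSO were pin-transferred onto 3T3 Gli1-Luc cells that had settled 4hr; plates then stood 24hr at 37C and 5% CO2. One hour before the end, CellTiter-Fluor was added and fluorescence recorded.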

Assay [8] can be described thus: qHTS assay to identify small molecule antagonists of the sonic hedgehog signaling (Shh) pathway - cell viability counter screen (AID 1259367). Also: nearly all actives have a fitted effect of over 55% in size. In a few lines:
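NIH/3T3-derived Gli1-Luc reporter cells (2,000 per well) rested 4 hr at 37 C, then received DMSO compounds plus conditioned medium. After 23 hr of treatment, CellTiter-Fluor was added for 1 hr at 37C and fluorescence read.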

Assay [9] in a line: qHTS assay to identify small molecule agonists of the sonic hedgehog signaling (Shh) pathway (AID 1259368; calls by dose curve;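 also: NIH/3T3-derived 3T3Gli1-Luc cells carrying a stable Gli1-driven firefly luciferase reporter; series mostly up to about 92 µM; nearly all actives have a fitted effect of over 15% in size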). The essentials:
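Luminescent signal was taken as a measure of Gli1-controlled luciferase expression in stably transfected NIH/3T3-derived cells that had been treated for 24 hr with compounds delivered in DMSO.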

Assay [10] is described as follows: qHTS assay to identify small molecule antagonists of the sonic hedgehog signaling (Shh) pathway (AID 1259369; calls by dose curve; also: nearly all actives have a fitted effect of over 45% in size). In a few lines:
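Screening used 3T3Gli1-Luc cells at 2,000 per well, compounds delivered in DMSO, and conditioned medium as agonist stimulus; plates incubated 24hr at 37 C and 5% CO2 before a 30min luciferase step.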

In assay [11] the target is Estrogen receptor beta (Homo sapiens) (UniProt Q92731). In words: qHTS assay to identify small molecule agonists of the estrogen receptor beta (ER-beta) signaling pathway (AID 1259377; active = well fitted activation curve with a large enough effect in the signal ratio in the repeat runs, not every such curve was filed as active; the % refers to the signal ratio). In a few lines: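 qHTS in ER-beta-UAS-bla HEK293T cells: 6 hr settling, then 16 hr compound at 37C, then LiveBLAzer substrate 2 h at RT before fluorescence reading.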
Estrogen receptor beta (Homo sapiens), sequence (Q92731 whole entry, looked up): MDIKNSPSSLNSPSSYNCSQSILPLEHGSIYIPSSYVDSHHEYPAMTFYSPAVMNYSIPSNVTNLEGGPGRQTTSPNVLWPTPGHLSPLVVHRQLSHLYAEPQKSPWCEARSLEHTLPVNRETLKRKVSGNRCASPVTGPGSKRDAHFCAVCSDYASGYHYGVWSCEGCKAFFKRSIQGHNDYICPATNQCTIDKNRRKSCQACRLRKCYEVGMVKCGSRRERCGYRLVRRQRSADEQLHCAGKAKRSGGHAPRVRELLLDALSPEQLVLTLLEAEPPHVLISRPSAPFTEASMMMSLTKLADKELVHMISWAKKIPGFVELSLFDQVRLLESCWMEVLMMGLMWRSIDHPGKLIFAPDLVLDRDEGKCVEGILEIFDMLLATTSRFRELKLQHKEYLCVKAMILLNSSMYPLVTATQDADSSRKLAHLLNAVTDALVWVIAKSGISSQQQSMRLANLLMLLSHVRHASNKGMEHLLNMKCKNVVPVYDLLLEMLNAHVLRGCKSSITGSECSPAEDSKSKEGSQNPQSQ
Assay [12] has the same target. The assay can be described thus: qHTS assay to identify small molecule antagonists of the estrogen receptor beta (ER-beta) signaling pathway (AID 1259378; active = well fitted inhibition curve with a large enough effect in the signal ratio in the repeat runs, not every such curve was filed as active; the % refers to the signal ratio). In a few lines:
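ER-beta-UAS-bla HEK293T (GripTite) cells in 2% charcoal-stripped FBS medium were preincubated 6 hr at 37C, dosed with compound, then stimulated with 1 nM E2 (final) for 16 hr; beta-lactamase reporter read by B/G FRET fluorescence after 2 hr substrate loading.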

Assay [13] can be described thus: qHTS assay to identify small molecule agonists of the androgen receptor (AR) signaling pathway in the presence of an antagonist - cell viability counter screen (AID 1259379).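 Also: MDA-kb2 human breast cancer cells carrying an MMTV luciferase reporter; series mostly up to about 92 µM; nearly all actives have a fitted effect of over 25% in size.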 In a few lines:
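In MDA-kb2 cells (human breast carcinoma, MMTV-luciferase), compounds at 15 concentrations plus 3.0uM nilutamide; 16 hr, 37C, 0% CO2; CellTiter-Fluor fluorescence read for viability.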

The nature of assay [14]: qHTS assay to identify small molecule agonists of the estrogen receptor beta (ER-beta) signaling pathway - cell viability counter screen (AID 1259380). Also: nearly all actives have a fitted effect of over 30% in size. Also: potency is read from the fitted curve at half-maximal effect. The essentials:
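Viability of ER-beta-UAS-bla HEK293T cells was determined by CellTiter-Glo luminescence following 16 hr treatment with test compounds at 37C.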

A short description of assay [15]: qHTS assay to identify small molecule antagonists of the estrogen receptor beta (ER-beta) signaling pathway - cell viability counter screen (AID 1259382). Also: series mostly up to about 92 µM; nearly all actives have a fitted effect of over 55% in size. The essentials:
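Tox21 10K library tested in qHTS format on ER-beta-bla HEK293T cells stimulated with 1nM E2; 16 hr treatment at 37C. Same-well CellTiter-Glo luminescence served as the cell viability measure.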

The target in assay [16] is Estrogen receptor (Homo sapiens) (UniProt P03372). In words: qHTS assay to identify small molecule agonists of the estrogen receptor alpha (ER-alpha) signaling pathway in the presence of an antagonist (AID 1259383; calls by dose curve; also: top concentration of the series differs between compounds; nearly all actives have a fitted effect of over 15% in size). The essentials: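 In VM7Luc4E2 cells, 4,000 per well, compounds at 15 concentrations were co-incubated 22hr at 37C with 10.0nM final ICI-182,780. Luminescence from the stably transfected 4×ERE-luciferase reporter was recorded 30min after ONE-Glo addition.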

A short description of assay [17]: qHTS assay to identify small molecule agonists or antagonists of the thyroid stimulating hormone receptor (TSHR) signaling pathway - wild type cell line counter screen (AID 1259384; calls by dose curve). In a few lines:
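Wild-type HEK293 cells were plated 18 h at 37 C/5% CO2, pin-dosed with compound plus Ro20-1724 medium, held 30 min at room temperature, then given cAMP-d2 and anti-cAMP-cryptate; fluorescence was read after 1 h. Fifteen concentrations, triplicate.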

Regarding `CC(=O)NS(=O)(=O)c1ccc(N)cc1`, the Potency entry in [1], in [2], in assay [3], in [5], in assay [7] and in [8] was “inactive” each time. For the same molecule, the Potency result in assay [10], in [12], in assay [13], in assay [14], in [15] and in [16] was “inactive” each time. For the same molecule, the outcome in assay [4], in assay [6], in [9] and in [11] was inactive.

On to `O=c1ccc2ccccc2o1`, for which the Potency entry in assay [1], in [2], in assay [3], in assay [5], in assay [8] and in assay [10] was “inactive” each time. The Potency result in assay [12], in [13], in assay [14] and in [16] was “inactive” throughout. The molecule was classed as inactive in [4], in assay [6], in assay [9], in assay [11] and in assay [17].

On to `CCCC(CCC)C(=O)O`, for which the Potency entry in assay [1], in assay [2], in assay [3], in assay [5], in [7] and in assay [8] was “inactive” throughout. In addition, the Potency result in [10], in assay [13], in [14], in assay [15] and in assay [16] was “inactive” each time. In addition, the result in [4], in assay [6], in assay [9] and in assay [17] was inactive.

`O=C(C1CCCCC1)N1CC(=O)N2CCc3ccccc3C2C1` (configuration not stated): the Potency entry in [1], in [2], in assay [5], in [8], in [10] and in assay [13] was “inactive” throughout. For the same molecule, the Potency entry in assay [15] was “inactive”. Further, the outcome in assay [4], in assay [6] and in [9] was inactive. Further, the Potency in assay [14] was 43.2 µM (active) and inactive.
